# Bioassay records deposited in PubChem by National Center for Advancing Translational Sciences (NCATS).
# Sampled rows, rich in hits. Any-hit rate of the full collection: about 12%.
# Sfp inh – Sfp phosphopantetheinyl transferase inhibition; Q9F4F7; Biochemical Sfp PPTase activity, qHTS; Potency, µM, for the others: largest response in the series, negative = inhibition, most hits filed as inhibitors; actives 3.5% (n = 310,000);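 further: the enzyme is Sfp with the accession as filed and its product quenches rhodamine fluorescence; 0% = enzyme reaction without inhibitor and -100% = no enzyme wells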
#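 After 15 min at room temperature with compound, 15 nM Sfp received 5 uM rhodamine-CoA plus 12.5 uM BHQ-2-ybbR (50 mM Hepes pH 7.6, 10 mM MgCl2). Rate came from the fluorescence difference over 30 min, ex 525/em 598 nm.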
# JMJD2A Tudor – inhibitors of human JMJD2A Tudor domain. actives 4.4% (n = 390,000). AlphaScreen JMJD2A-Tudor / H3K4me3 peptide binding. AID 504339. Potency, µM (titrated, usually from 114 µM), for the others: top-dose activity change, negative = inhibition, usual class: inhibitors. O75164; further: on the % scale 0 is the no-effect control and ±100 the full control effect; nearly all actives have a fitted effect of over 50% in size
# BAZ2B block – inhibitors of human BAZ2B bromodomain; Potency, µM (top dose mostly 114 µM), inactives show at the highest dose activity change, negative = inhibition, usual class: inhibitors; actives 4.4% (n = 360,000); Q9UIF8; AlphaScreen BAZ2B-H3K14Ac peptide displacement; further: on the % scale 0 is the no-effect control and ±100 the full control effect; nearly all actives have a fitted effect of over 60% in size
# Target sequence (Q9UIF8 whole entry, looked up): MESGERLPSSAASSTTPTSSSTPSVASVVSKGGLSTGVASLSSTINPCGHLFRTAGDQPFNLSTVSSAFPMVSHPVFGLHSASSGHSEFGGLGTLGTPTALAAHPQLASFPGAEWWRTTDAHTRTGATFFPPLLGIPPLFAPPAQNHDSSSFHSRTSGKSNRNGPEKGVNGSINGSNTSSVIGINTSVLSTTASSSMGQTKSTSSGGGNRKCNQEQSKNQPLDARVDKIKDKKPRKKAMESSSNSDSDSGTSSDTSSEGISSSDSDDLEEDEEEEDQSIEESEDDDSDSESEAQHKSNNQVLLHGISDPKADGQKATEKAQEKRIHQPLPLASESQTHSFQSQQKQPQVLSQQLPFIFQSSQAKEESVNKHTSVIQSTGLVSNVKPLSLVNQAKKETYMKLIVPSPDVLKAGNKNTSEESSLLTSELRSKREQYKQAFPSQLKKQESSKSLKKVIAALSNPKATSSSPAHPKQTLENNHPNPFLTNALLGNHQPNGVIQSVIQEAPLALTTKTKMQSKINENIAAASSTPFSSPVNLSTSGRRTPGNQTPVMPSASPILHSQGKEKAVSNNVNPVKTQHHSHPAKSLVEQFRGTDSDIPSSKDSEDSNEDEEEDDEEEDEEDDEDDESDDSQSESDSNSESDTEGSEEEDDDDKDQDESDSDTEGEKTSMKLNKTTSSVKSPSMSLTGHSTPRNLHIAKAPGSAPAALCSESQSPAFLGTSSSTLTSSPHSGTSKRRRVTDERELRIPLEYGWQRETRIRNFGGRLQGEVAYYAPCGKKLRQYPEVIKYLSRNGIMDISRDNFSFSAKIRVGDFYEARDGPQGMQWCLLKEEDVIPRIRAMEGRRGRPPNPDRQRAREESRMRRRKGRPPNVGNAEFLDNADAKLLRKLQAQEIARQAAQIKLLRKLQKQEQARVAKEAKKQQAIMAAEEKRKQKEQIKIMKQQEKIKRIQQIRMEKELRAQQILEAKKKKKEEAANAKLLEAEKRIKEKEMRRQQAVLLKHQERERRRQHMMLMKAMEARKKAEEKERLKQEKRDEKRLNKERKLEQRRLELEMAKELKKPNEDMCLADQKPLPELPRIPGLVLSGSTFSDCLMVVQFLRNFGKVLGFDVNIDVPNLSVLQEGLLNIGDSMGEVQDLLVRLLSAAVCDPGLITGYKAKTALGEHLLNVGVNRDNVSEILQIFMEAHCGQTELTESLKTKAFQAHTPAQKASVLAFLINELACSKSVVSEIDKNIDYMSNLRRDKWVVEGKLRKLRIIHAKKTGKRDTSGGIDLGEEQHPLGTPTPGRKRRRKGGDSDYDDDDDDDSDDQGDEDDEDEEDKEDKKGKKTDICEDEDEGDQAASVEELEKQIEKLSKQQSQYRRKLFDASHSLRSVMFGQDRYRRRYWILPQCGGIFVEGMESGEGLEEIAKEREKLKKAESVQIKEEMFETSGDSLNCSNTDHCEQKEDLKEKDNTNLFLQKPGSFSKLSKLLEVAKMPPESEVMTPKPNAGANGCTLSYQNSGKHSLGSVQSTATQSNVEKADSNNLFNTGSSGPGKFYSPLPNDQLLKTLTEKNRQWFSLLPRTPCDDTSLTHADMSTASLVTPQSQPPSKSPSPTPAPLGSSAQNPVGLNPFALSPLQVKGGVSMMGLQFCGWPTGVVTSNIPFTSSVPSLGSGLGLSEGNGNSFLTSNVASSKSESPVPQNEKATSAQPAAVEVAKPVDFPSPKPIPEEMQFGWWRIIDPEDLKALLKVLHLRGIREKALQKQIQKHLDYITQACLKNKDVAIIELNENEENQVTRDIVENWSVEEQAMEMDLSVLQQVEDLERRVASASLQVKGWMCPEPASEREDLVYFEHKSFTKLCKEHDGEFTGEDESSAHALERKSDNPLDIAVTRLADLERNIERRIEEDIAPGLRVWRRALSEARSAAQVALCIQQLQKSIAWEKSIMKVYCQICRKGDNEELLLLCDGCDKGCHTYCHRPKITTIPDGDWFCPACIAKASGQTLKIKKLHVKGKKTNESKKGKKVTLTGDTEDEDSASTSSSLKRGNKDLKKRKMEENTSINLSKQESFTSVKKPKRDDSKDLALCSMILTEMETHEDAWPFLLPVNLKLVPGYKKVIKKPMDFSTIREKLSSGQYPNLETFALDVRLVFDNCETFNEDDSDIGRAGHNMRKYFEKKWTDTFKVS
#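 AlphaScreen displacement: compounds (up to 110uM) incubated 30 min at room temperature with a preformed 50 nM BAZ2B/50 nM biotinylated H3K14Ac peptide complex in PBS pH 7.4 with Tween-20. Donor and acceptor beads at 10 ug/mL final added, 20 min light-protected before reading.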
# L3MBTL1 inh – L3MBTL1 (human) inhibition; Q9Y468; AlphaScreen L3MBTL1–H3K9me1 peptide binding; Potency, µM (top dose mostly 57.1 µM), for the others: top-dose activity, negative = inhibition, usual class: inhibitors; actives 0.66% (n = 230,000); further: on the % scale 0 is the no-effect control and ±100 the full control effect; nearly all actives have a fitted effect of over 60% in size
#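 First, the protein-peptide complex forms for 30 min at room temperature (L3MBTL1 50 nM, biotinylated H3K9me1 peptide 75 nM). Next, compounds are pin-transferred and incubated 30 min. Finally, AlphaScreen beads are added and read after 30 min.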
# G9a inh – inhibitors of human histone lysine methyltransferase G9a; Q96KQ7; G9a H3K9 monomethylation, AlphaScreen, 2 h; Potency, µM (top dose mostly 102 µM), for inactives: at the top dose activity, negative = inhibition, usual class: inhibitors; actives 8.8% (n = 350,000); AID 504332; further: on the % scale 0 is the no-effect control and ±100 the full control effect; nearly all actives have a fitted effect of over 75% in size
#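 Chemiluminescent proximity detection of H3K9 monomethylation, read after 10 min bead incubation in the dark. Reaction: 20 nM G9a, 500 nM biotin-H3K9 peptide, 20 uM SAM cofactor, 2 h, room temperature, following 15 min enzyme-compound preincubation.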
# HP1b chromo inh – blocks HP1-beta chromodomain binding to methylated histone tails | Potency, µM (doses to about 114 µM), without a hit: at the highest dose activity change, negative = inhibition, actives largely listed as inhibitors | P83916 | AlphaScreen HP1-beta / biotin-H3K9me3 peptide binding | actives 0.56% (n = 390,000); further: nearly all actives have a fitted effect of over 70% in size
#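 AlphaScreen: HP1-beta (50 nM) preformed 30 min with biotin-H3(1-18)K9me3 peptide (50 nM) in PBS pH 7.4, 0.01% Tween-20. Compound added for 30 min at RT, then streptavidin donor/nickel chelate acceptor beads (10 ug/mL) for 30 min.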
# * = called active by the depositor; ? = inconclusive; . = not tested or not shown; [ ] = another dose, or the depositor's remark. The call rests on the fitted dose curve; in most records, active means well fitted curve in the direction sought with a large enough effect; inconclusive means small, poorly fitted or top-dose-only effect, or another doubt; inactive means no such curve, though single readings can be large; an effect the other way counts as inactive or inconclusive. Potency means the concentration at half of the fitted maximal effect.
SMILES,Sfp inh,JMJD2A Tudor,BAZ2B block,L3MBTL1 inh,G9a inh,HP1b chromo inh
COc1ccc(COC(=O)N/N=C2/C[C@@H](O)[C@@H](O)[C@@H]3[C@@H]4C(=O)N(Cc5ccccc5)C(=O)[C@H]4CC[C@@H]23)cc1,-8.3%,.,.,.,.,.
COc1ccc(OC)c(S(=O)(=O)N2CCN(Cc3ccccc3)CC2)c1,8.0%,1.0%,-9.1%,6.4%,.,28.3%
COc1cccc2c1Oc1ncccc1N(C(=O)CCC(=O)NCc1ccc(OC(C)C)cc1)C2,.,-18.1%,4.7%[57.1 µM],.,-2.5%[59 µM],-3.2%
COc1ccccc1NC(=O)CN1CCN(CC(=O)Nc2ccc(OCc3ccccc3)cc2)CC1,6.2%,-26.8%,-34.2%,1.3%,35.5µM*,1.8%
Cc1ccc(NC(=O)c2cc(N(C)C)ccc2[P+](=O)O)cc1,9.7%,?,?,-16.2%,28.2µM*,5.3%
COc1ccccc1CCNC(=O)Cc1c(C)c2cc(Cl)c(O)cc2oc1=O,.,3.1%,2.5%,.,3.3%[59 µM],58.4%
O=C(OCc1nc2scc(-c3ccccc3)c2c(=O)[nH]1)c1ccco1,.,-17.6%,8.3%,5.3%,?,19.6%
CCn1c(SCc2ccccc2)nc2c1c(=O)[nH]c(=O)n2C,-6.2%,10.0%,9.7%,1.1%,44.7µM*,9.1%
CCc1cc2c(cc3c(=O)n(CC(=O)NC(C)c4ccccc4)ncn32)s1 (configuration not stated),.,100µM*,-6.9%,.,-2.8%[59 µM],8.8%
C/C(CC1CC(C)OC1=O)=N\NC(N)=S (configuration not stated),25.1µM*,?,?,-5.7%,35.5µM*,-12.1%
CCOc1ccc2nc(N(CCN(C)C)C(=O)c3cc4ccccc4cc3OC)sc2c1,?,39.8µM*,?,.,50.1µM*,?
Cc1cc(C(=O)Nc2ccc(N3CCCC3)c(Cl)c2)ccc1[N+](=O)[O-],20.4%,25.1µM*,28.2µM*,?,-7.3%[59 µM],?
Cc1cc(C(=O)COC(=O)/C=C/c2cccc(Br)c2)c(C)n1C,.,-26.7%,?,-7.8%,44.7µM*,?
COC(=O)C1=C(C)N(CCC2=CCCCC2)C(=O)C1,-7.8%,50.1µM*,7.6%,-1.0%,-1.8%[12.7 µM],-4.7%
Nc1[nH]nc2nc3ccccc3nc12,9.0%,.,.,.,.,.
Cc1cc(C)cc(NC(=O)C2CCCN(S(=O)(=O)c3cccc4nsnc34)C2)c1 (configuration not stated),.,-20.0%,.,.,4.8%[59 µM],37.0%
O=[N+]([O-])c1ccc(C2=NN(CCO)C(=Nc3ccc(OC(F)(F)F)cc3)SC2)cc1,-19.0%,?,?,-5.9%,15.8µM*,?
Cc1ccc(O)c([C@H](CCN(C(C)C)C(C)C)c2ccccc2)c1,13.6%,-13.7%,-32.6%,.,4.0%[12.7 µM],23.5%
CC(C)Nc1nc(NC(C)C)nc(NS(=O)(=O)c2ccc(N)cc2)n1,7.5%,9.5%,10.3%,?,-22.2%[59 µM],22.3%
CCOc1ccccc1NC(=O)C(NCC1CCCCC1)c1ccccc1 (configuration not stated),-11.1%,17.0%,-3.5%,12.6%,88.3%,66.0%
CCCCCCCCCOC(=O)CNc1nc(C#N)nc(NCC(=O)OCCCCCCCCC)n1,.,3.8%[57.1 µM],.,.,.,8.2%[57 µM]
COc1ccc(-n2c(=O)c3c(c4cc(OC)ccc4n3C)n(CC(=O)NCC3CCCO3)c2=O)cc1 (configuration not stated),.,-14.8%,-3.8%,.,-4.7%[59 µM],6.4%
O=C(O)CCCC(=O)Nc1ccccc1SCCS(=O)(=O)c1ccc(Cl)cc1,56.2µM*,-17.4%,-2.3%,.,-32.7%,28.6%
CCC(=Nc1ccccc1OC)C1=C(O)CC(c2ccccc2)CC1=O (configuration not stated),10.1%,-1.4%,-4.1%,.,?,46.9%
Cc1ccccc1S(=O)(=O)/N=C(/c1ccccc1)N1CCOCC1,2.7%,31.6µM*,-8.2%,7.9%,.,-9.3%
SMILES,Sfp inh,JMJD2A Tudor,BAZ2B block,L3MBTL1 inh,G9a inh,HP1b chromo inh
CCN(c1ccc(C)cc1C)S(=O)(=O)c1nnc(NC(=O)CC(C)C)s1,.,-5.3%,-1.3%,.,2.4%[59 µM],30.6%
CCOC(=O)c1cc(S(=O)(=O)Nc2c(C)cc(C)cc2C)[nH]n1,.,-28.8%,?,.,17.8µM*,21.6%[57 µM]
COCCNC(=S)N(c1ccccc1)C(C)C,-11.5%,6.7%,-33.7%,-5.6%[11.4 µM],-43.4%,30.2%
CCCC12CN3CC(C)(CN(C1)C3c1ccco1)C2=O (configuration not stated),-9.5%,56.2µM*,1.3%,.,18.9%,-2.1%
Cc1cc(C(=O)N/N=C/c2cc(Cl)cc([N+](=O)[O-])c2O)n[nH]1,11.8%,?,50.1µM*,-27.6%,.,26.8%
O=C(NNC(=S)NC(=O)c1cccc([N+](=O)[O-])c1)c1ccc(O)cc1,?,-25.4%,5.4%,.,20µM*,-16.8%
O=Cc1ccc(-c2ccc(C(=O)O)cc2)o1,-13.9%,-15.8%,-14.9%,.,.,-11.8%
Cn1ccc(C(=O)NC(=S)Nc2ccc([N+](=O)[O-])cc2O)n1,?,-27.7%,-31.6%,.,25.1µM*,-3.0%
Cc1cccc(CSc2cn(CC(=O)N3CCCC3)c3ccccc23)c1,.,-33.7%,?,.,-10.7%[59 µM],0.6%
CC(C)=NOCc1ccc(-c2cn([C@@H]3COC[C@@H]3O)nn2)cc1,14.1µM*,.,.,.,.,.
COC1(c2ccccc2)NC(=S)NN=C1c1ccccc1 (configuration not stated),-0.7%,-21.0%,-4.5%,.,?,11.6%
O=C(Cn1cc(COc2ccccc2C(F)(F)F)nn1)c1ccc(O)cc1,.,44.7µM*,.,.,.,21.1%
O=C(Cn1cc(COc2cc(F)cc(F)c2)nn1)c1ccc(O)cc1,.,-17.3%,.,.,.,31.2%
CCOC(=O)NC1(Nc2cccc(Cl)c2)Oc2ccccc2O1,?,39.8µM*,2.9%,-10.9%,2µM*,?
COCCNC(=S)NN(c1ccccc1)c1ccccc1,?,-26.6%,-36.8%,-10.0%[2.29 µM],28.2µM*,-12.8%
O=C(CC(=O)c1ccccn1)c1ccccc1,.,25.1µM*,.,.,.,36.1%
CCOC(=O)Cc1c(C)nc(N)[nH]c1=O,20.4%,4.4%,1.2%,-5.3%,18.3%,8.9%
COc1cc(/C=N/S(=O)(=O)CCc2ccccc2)cc(OC)c1O,-0.7%,-8.8%,-23.0%,-1.8%,50.1µM*,13.3%
c1ccc(-c2nnc(N3CCN(c4ccccc4)CC3)nc2-c2ccccc2)cc1,7.4%,?,?,-8.0%,12.6µM*,-11.0%
